Hits are enriched below; roughly 3.5% of the tested compounds scored in any of these assays.
mHTT-CaM PPI inh: mutant huntingtin-calmodulin interaction inhibitors – biochemical, AlphaScreen, primary screen. 3.6% of 190,000 active. AlphaScreen His-mHTT/GST-CaM binding, luminescence. AID 1671202, 2021. inhibition, % at 15 µM. P42858
Pf apPOL inh: Pf-apPOL inhibitors, biochemical, fluorescence; inhibition, % at 10 µM; Plasmodium falciparum apicoplast DNA polymerase (apPOL); Recombinant Pf-apPOL, molecular beacon fluorescence, 1.5 h; 0.25% of 210,000 active
Large screens that a line does not name were inactive. Rule as the data show it: active = inhibition above about 50%; inactive = the rest.

N#CC1=C(N)SC(N)=C(C#N)C1c1ccc(-c2ccccc2)cc1	mHTT-CaM PPI inh 52
O=C(c1noc2c1CCCCC2)N1CCN(c2ccccc2F)CC1	none
CCCCC[C@H](C)N1C[C@@H](COCc2ccccc2)Oc2cc(N3CCC[C@H]3CO)ccc2S1(=O)=O	none
COc1ccc(N2CCN(C(=O)CN(C)S(=O)(=O)c3ccc(C)cc3)CC2)cc1	none
COc1ccc(CCNc2oc(COc3ccc(OC)cc3)nc2C#N)cc1	none
COCCN(CCOC)S(=O)(=O)c1ccc(C(=O)Nc2nnc(C)o2)cc1	none
O=C1c2ccccc2C(=O)c2c1ccc(C(=O)N1CCC3(CC1)OCCO3)c2NCCO	none
COc1cccc(CN2CC(C(=O)Nc3ccc(F)cc3)CC2=O)c1 (centres undefined)	none
Cc1nc2c(C(=O)N3CCCCC3)cnn2c(C)c1Cc1ccc(Cl)cc1	mHTT-CaM PPI inh 100
COc1ccc(OCC2CN(C(=O)c3ccc(C)cc3)CCO2)cc1 (centres undefined)	none
Cc1cc(=O)n(CC(=O)NC2CCCC2)cn1	none
O=C(NCc1cccs1)C(=O)Nc1c2c(nn1-c1cccc(Cl)c1)CSC2	mHTT-CaM PPI inh 69
C[C@H]1COc2cccc(N3CCN(Cc4ccccc4F)CC3)c2S(=O)(=O)N1	none
CCCCC[C@H](C)N1C[C@H](COCc2ccccc2)Oc2cc(N3CCC[C@@H]3COC)ccc2S1(=O)=O	none
CCn1c(C2CCN(C(=O)Nc3ccc(C)cc3)C2)nc2cccnc21 (centres undefined)	none
CCOc1ccc(NC(=O)N2CCC3(CC2)Nc2cc(F)ccc2-n2cccc23)cc1	mHTT-CaM PPI inh 65.5
Cc1ccc(SC[C@H](c2ccccc2)N2CCN(CCc3ccccc3)CCC2=O)cc1	mHTT-CaM PPI inh 100
CC(C)CC(C(=O)O)N1C(=O)c2cc(Cl)c(Cl)cc2C1=O (centres undefined)	none
Cc1ccc(-c2nc3n(n2)C(=O)CC(c2ccco2)S3)cc1 (centres undefined)	none
C=CC(=O)Nc1ccc(-c2nc3ccc(NC(=O)C=C)cc3[nH]2)cc1	none
Cc1ccc(C)c(NS(=O)(=O)c2ccc(NC(=O)c3ccccc3)cc2)c1	none
CCNC(=O)N1CCOc2ccc(C)cc21	none
O=C(c1ccc(COc2cc(Cl)ccc2Cl)o1)N1CCSCC1	none
Cc1cc(C)n(-c2ccc(Nc3ccc(NC(=O)Nc4ccccc4)cc3)nn2)n1	none
CC(=O)N(C)c1ccc(NC(=O)c2ccc(Cn3cc(Br)cn3)cc2)cc1	none
COc1ccccc1NC(=O)CN1C(=O)C2C3c4ccccc4C(c4ccccc43)C2C1=O (centres undefined)	none
Cc1cccc(/C=C2\N=C(c3ccccc3Cl)OC2=O)c1	none
COc1cc(/C=C2/C(=O)N(c3ccc(C(=O)O)cc3)N=C2C)cc(OC)c1OC	none
COc1cc(S(=O)(=O)n2cnc3cc(C)c(C)cc32)c(C)cc1C	none
C[C@H](c1ccccc1)N1C[C@H](COCc2ccccc2)Oc2cc(N3CCC[C@@H]3CO)ccc2S1(=O)=O	none
COc1cccc(C(=O)N2CCc3c(c(COCc4ccc(Cl)cc4)nn3C)C2)c1	none
O=C1/C(=C/N(C(=O)c2ccco2)c2ccc([N+](=O)[O-])cc2)Sc2ccccc21	none
COc1ccc(C2=NC(C(C)C)NC(c3ccccc3O)C2)cc1OC (centres undefined)	mHTT-CaM PPI inh 78
COc1ccc2c(=O)c(-c3ccccc3C)c(C(F)(F)F)oc2c1C	none
NCCNc1ccc([N+](=O)[O-])cc1	none
Cc1ccn2c(NCc3ccccc3)c(-c3ccccc3O)nc2c1	mHTT-CaM PPI inh 80.5
Cn1cc(-c2nc(C(=O)NCc3ccc(F)c(Cl)c3)cs2)c2cccnc21	mHTT-CaM PPI inh 100.2
CCOc1ccc(C=C2SC(=S)N(CCCCCC(=O)O)C2=O)cc1OC	none
Cc1ccc2c(C(=O)NCc3ccccc3Cl)cc(NC(=O)C(C)C)cc2n1	mHTT-CaM PPI inh 58
CC(=O)N1CCC2(CC1)N=C(c1ccc3c(c1)OCO3)CC(c1cc(Cl)ccc1O)N2 (centres undefined)	mHTT-CaM PPI inh 79
CCOc1ccccc1NC(=O)CCN1CCN(C2c3ccccc3-c3ccccc32)CC1	mHTT-CaM PPI inh 57
O=C1CCN(CCc2ccccc2)CCN1[C@H](CSc1ccccc1)c1ccccc1	mHTT-CaM PPI inh 100
CCC(C)c1ccccc1OCC(O)CN(C)C1CCCCC1 (centres undefined)	none
CCN1c2cc(C)ccc2-n2cccc2C12CCN(C(=O)Cc1cccs1)CC2	mHTT-CaM PPI inh 98
CN(C)c1ccc(NC(=O)CCN2CCN(C3c4ccccc4-c4ccccc43)CC2)cc1	mHTT-CaM PPI inh 93.0
O=[N+]([O-])c1cc(NC2OCC(O)C(O)C2O)ccc1S(=O)(=O)O (centres undefined)	Pf apPOL inh 61.8
CCCCCC[n+]1ccccc1C=Cc1ccc(N(C)C)cc1	none (no result: mHTT-CaM PPI inh)
COc1ccccc1NC(=O)c1c(NCc2sccc2C)sc2c1CCC2	mHTT-CaM PPI inh 56
CCN(C)c1nc(-c2ccccc2Cl)c2c(N)n(-c3ccccc3)nc2n1	none
O=C(Nc1ccc(F)cc1)C1CC(=O)N(CCc2c[nH]c3ccc(F)cc23)C1 (centres undefined)	none
CCC(=O)N1CCc2sc(S(=O)(=O)Nc3ccc(F)cc3)cc2C1	mHTT-CaM PPI inh 51
CC(C)C(=O)NC(c1ccco1)c1cc(Cl)c2cccnc2c1O (centres undefined)	none
COc1ccc(N2CC(c3nnc(NC(=O)c4ccc(C)cc4)o3)CC2=O)cc1 (centres undefined)	mHTT-CaM PPI inh 50
Cc1cc(C)cc(NC(=O)C2CCCN(c3nc4nc[nH]c(=O)c4s3)C2)c1 (centres undefined)	none
O=C(C1CCN(Cc2c(F)cccc2Cl)CC1)N1CCN(Cc2ccccc2)CC1	none
O=C1CCN(Cc2ccccc2)CCN1[C@H](COc1ccccc1)Cc1ccccc1	mHTT-CaM PPI inh 86.5
O=C(CCn1c(=O)c2sccc2n(CC(=O)NCC2CCCO2)c1=O)NCc1ccccc1 (centres undefined)	none
COc1ccccc1NC(=O)C1Oc2ccccc2NC1=O (centres undefined)	none
C#CCSc1nnc2c(n1)[nH]c1ccccc12	none (no result: Pf apPOL inh)
Cc1cccc(OCC(=O)NCCC2CCN(C(=O)c3ccc(F)cc3)CC2)c1	none
CCOc1ccc2nc(C)cc(Nc3ccc(C)c(Cl)c3)c2c1	mHTT-CaM PPI inh 95
COc1ccc(-c2ccc(/C=C3\Sc4ccccc4C3=O)o2)c([N+](=O)[O-])c1	mHTT-CaM PPI inh 51
COc1ccc(NS(=O)(=O)c2cccc(C(=O)Nc3ccc(C)cc3)c2)cc1	Pf apPOL inh 95
CCN(C(=O)C(c1ccccc1)c1ccccc1)c1ccccc1	none
C[C@@]12CCC=C[C@H]1[C@H](c1ccc(/C=C/c3ccccc3)cc1F)N(Cc1ccccc1)C2=O	none
COc1ccccc1NC(=O)c1cccc(N2CCNC(c3ccccc3)C2)n1 (centres undefined)	mHTT-CaM PPI inh 72
Oc1ccc(-c2nc(-c3ccc(F)cc3)c(-c3ccncc3)[nH]2)cc1	none (no result: mHTT-CaM PPI inh)
CN(Cc1ccccc1)C(=O)c1cc2cn(C3CC3)cc2s1	mHTT-CaM PPI inh 94.8
CCN1CCC2(CC1)N=C(c1ccc(C)cc1)CC(c1cccc(OC)c1O)N2 (centres undefined)	none
CSc1nnc2c(n1)OC(c1ccccn1)Nc1ccccc1-2 (centres undefined)	none
CC1=NN(c2cccc(Cl)c2)C(=O)/C1=C/c1ccc(Br)c([N+](=O)[O-])c1	mHTT-CaM PPI inh 81.0

Screening results: PubChem BioAssay, University of Kansas High Throughput Screening Laboratory
